# Reference: publication PMC7862700, “An all-to-all approach to the identification of sequence-specific readers for epigenetic DNA modifications on cytosine”
# Legend:
# Assay in all cases: DAPPL (digital affinity profiling via proximity ligation, sequencing); 10 mM Tris-HCl pH 7.5, 50 mM NaCl, 1 mM DTT, 4% glycerol, room temperature, 30 min; GST-TFs on glutathione beads, 16-mer random dsDNA library, 0.1% formaldehyde crosslink after washing; high values mean tight binding
# [1] = biological target: T1, FLI1 (Homo sapiens, UniProt Q01543 1-452); details: protein: recombinant; tags: N-terminal GST; dsDNA, one strand shown
# T1 sequence: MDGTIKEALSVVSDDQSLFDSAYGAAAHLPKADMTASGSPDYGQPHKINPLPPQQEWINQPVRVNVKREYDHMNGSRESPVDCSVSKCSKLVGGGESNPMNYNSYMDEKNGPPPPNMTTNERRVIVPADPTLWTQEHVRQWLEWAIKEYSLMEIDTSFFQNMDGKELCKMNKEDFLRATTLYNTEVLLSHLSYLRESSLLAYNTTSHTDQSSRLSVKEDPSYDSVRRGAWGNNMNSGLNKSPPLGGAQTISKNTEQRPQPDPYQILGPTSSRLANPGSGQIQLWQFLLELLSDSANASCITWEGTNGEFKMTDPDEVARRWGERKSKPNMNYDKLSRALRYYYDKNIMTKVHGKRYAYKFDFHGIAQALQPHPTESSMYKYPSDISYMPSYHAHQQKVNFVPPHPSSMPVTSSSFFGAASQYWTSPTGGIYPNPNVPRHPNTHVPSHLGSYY
# Summary of the method: (§1)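 A tag-only sample was pooled with DNA-barcoded human transcription factors that had been expressed in yeast as GST fusions and captured on glutathione beads. The pools were incubated for 30 min at room temperature with 200 nmole of a random double-stranded 16-mer DNA library in Tris/NaCl/DTT/glycerol buffer, then washed, crosslinked with 0.1% formaldehyde, proximity-ligated (BsaI/T4 ligase, 1 h, 37 °C), PCR-amplified and sequenced on an Illumina NextSeq500. Binding signal is each hexamer's read frequency for a factor divided by its frequency for the tag-only sample.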
# [2] = biological target: T2, ELK1 (Homo sapiens, UniProt P19419 1-428); details: protein: recombinant; tags: N-terminal GST; dsDNA, one strand shown
# T2 sequence: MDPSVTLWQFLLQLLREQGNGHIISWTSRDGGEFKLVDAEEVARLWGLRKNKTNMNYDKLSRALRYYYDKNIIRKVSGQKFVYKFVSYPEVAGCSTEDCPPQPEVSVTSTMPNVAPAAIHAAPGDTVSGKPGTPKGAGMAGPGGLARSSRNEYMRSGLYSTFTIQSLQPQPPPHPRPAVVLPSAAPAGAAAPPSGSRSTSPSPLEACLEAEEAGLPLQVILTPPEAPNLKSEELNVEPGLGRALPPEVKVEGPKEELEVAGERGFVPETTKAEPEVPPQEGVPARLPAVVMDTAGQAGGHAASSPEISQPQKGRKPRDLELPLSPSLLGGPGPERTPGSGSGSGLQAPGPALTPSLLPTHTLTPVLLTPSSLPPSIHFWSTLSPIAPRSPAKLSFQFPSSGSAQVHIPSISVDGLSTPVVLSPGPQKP
# Summary of the method: as §1
# [3] = biological target: T3, GABPA (Homo sapiens, UniProt Q06546 1-454); details: protein: recombinant; tags: N-terminal GST; dsDNA, one strand shown
# T3 sequence: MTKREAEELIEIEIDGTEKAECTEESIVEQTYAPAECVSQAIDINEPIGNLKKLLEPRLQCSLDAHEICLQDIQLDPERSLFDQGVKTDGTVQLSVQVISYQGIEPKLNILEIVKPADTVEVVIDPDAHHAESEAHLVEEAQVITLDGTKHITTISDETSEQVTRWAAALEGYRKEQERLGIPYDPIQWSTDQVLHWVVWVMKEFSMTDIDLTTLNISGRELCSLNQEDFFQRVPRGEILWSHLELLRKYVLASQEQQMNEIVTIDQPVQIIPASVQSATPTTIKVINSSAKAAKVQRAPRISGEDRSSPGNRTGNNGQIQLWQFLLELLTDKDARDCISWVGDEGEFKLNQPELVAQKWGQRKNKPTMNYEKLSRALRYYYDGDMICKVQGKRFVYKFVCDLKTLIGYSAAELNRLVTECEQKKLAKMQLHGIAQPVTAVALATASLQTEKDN
# Summary of the method: as §1
# [4] = biological target: T4, ERG (Homo sapiens, UniProt P11308 1-479); details: protein: recombinant; tags: N-terminal GST; dsDNA, one strand shown
# T4 sequence: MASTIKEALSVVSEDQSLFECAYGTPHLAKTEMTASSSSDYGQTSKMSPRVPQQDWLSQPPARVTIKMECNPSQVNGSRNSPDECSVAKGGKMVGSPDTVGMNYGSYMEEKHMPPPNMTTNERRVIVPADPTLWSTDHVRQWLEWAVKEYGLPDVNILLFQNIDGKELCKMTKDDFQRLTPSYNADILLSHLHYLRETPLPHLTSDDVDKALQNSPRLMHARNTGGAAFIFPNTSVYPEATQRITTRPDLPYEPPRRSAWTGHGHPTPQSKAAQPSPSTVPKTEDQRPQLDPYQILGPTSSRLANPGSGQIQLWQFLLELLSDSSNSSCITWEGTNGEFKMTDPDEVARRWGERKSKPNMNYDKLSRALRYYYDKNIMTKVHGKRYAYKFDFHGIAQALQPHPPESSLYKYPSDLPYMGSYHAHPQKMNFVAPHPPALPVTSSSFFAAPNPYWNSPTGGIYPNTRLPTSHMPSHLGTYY
# Summary of the method: as §1
# [5] = biological target: ELF1 (Homo sapiens, UniProt P32519 1-619); details: protein: recombinant; tags: N-terminal GST; dsDNA, one strand shown
# Summary of the method: as §1
# [6] = biological target: T5, EHF (Homo sapiens, UniProt Q9NZC4 1-300); details: protein: recombinant; tags: N-terminal GST; dsDNA, one strand shown
# T5 sequence: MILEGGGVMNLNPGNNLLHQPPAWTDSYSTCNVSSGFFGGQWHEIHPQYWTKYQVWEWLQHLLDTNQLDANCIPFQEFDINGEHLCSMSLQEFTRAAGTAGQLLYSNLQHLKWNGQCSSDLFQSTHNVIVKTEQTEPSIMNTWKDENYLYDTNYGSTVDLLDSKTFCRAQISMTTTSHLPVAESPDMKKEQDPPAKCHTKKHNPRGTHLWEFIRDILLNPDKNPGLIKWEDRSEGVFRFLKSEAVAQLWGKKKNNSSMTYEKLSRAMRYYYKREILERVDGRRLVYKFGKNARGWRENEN
# Summary of the method: as §1
# [7] = biological target: SPI1 (Homo sapiens, UniProt P17947 1-270); details: protein: recombinant; tags: N-terminal GST; dsDNA, one strand shown
# Summary of the method: as §1
# [8] = biological target: SPIB (Homo sapiens, UniProt Q01892 1-262); details: protein: recombinant; tags: N-terminal GST; dsDNA, one strand shown
# Summary of the method: as §1
# [9] = biological target: T6, ELK3 (Homo sapiens, UniProt P41970 1-407); details: protein: recombinant; tags: N-terminal GST; dsDNA, one strand shown
# T6 sequence: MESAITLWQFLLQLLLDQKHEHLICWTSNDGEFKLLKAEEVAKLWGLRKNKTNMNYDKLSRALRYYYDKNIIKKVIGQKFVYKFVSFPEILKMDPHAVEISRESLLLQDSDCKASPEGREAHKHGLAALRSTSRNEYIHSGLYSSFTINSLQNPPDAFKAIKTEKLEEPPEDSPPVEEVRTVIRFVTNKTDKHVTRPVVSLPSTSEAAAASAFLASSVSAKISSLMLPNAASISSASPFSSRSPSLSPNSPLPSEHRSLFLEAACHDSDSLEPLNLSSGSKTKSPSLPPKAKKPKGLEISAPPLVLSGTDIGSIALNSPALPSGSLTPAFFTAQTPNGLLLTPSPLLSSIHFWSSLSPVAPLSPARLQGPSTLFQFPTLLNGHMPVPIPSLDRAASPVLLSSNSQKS
# Summary of the method: as §1
# [10] = biological target: T7, FEV (Homo sapiens, UniProt Q99581 1-238); details: protein: recombinant; tags: N-terminal GST; dsDNA, one strand shown
# T7 sequence: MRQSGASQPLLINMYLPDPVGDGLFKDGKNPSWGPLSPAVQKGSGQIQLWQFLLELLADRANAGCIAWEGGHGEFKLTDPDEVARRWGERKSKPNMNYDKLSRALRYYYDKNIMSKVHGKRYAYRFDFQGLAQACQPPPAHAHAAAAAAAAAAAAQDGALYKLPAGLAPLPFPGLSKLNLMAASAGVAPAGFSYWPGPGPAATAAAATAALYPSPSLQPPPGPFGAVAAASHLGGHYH
# Summary of the method: as §1
# [11] = biological target: ETV5 (Homo sapiens, UniProt P41161 1-510); details: protein: recombinant; tags: N-terminal GST; dsDNA, one strand shown
# Summary of the method: as §1
# [12] = biological target: HSF1 (Homo sapiens, UniProt Q00613 1-529); details: protein: recombinant; tags: N-terminal GST; chain copies: 3; dsDNA, one strand shown
# Summary of the method: as §1
# [13] = biological target: T8, SPIC (Homo sapiens, UniProt Q8N5J4 1-248); details: protein: recombinant; tags: N-terminal GST; dsDNA, one strand shown
# T8 sequence: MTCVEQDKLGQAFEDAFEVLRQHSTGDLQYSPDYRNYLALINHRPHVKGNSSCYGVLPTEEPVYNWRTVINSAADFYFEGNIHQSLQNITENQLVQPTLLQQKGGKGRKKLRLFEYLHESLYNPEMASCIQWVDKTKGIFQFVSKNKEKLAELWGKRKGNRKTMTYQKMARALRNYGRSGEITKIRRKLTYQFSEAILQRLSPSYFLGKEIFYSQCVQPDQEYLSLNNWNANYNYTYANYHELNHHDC
# Summary of the method: as §1
# [14] = biological target: ELF4 (Homo sapiens, UniProt Q99607 1-663); details: protein: recombinant; tags: N-terminal GST; dsDNA, one strand shown
# Summary of the method: as §1
# [15] = biological target: T9, ELK4 (Homo sapiens, UniProt P28324-2 1-405); details: protein: recombinant; tags: N-terminal GST; dsDNA, one strand shown
# T9 sequence: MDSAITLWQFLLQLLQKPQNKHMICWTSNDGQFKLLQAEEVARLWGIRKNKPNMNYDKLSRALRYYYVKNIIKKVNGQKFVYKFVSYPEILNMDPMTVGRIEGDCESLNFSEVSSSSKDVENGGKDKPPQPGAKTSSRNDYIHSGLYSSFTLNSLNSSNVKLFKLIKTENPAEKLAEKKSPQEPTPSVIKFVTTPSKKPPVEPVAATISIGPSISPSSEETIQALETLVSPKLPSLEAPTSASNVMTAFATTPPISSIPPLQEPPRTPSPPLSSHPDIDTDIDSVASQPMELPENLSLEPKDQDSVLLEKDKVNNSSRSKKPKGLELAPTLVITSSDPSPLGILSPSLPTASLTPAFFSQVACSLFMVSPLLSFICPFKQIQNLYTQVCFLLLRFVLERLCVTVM
# Summary of the method: as §1
# [16] = biological target: T10, ETV2 (Homo sapiens, UniProt O00321 1-342); details: protein: recombinant; tags: N-terminal GST; dsDNA, one strand shown
# T10 sequence: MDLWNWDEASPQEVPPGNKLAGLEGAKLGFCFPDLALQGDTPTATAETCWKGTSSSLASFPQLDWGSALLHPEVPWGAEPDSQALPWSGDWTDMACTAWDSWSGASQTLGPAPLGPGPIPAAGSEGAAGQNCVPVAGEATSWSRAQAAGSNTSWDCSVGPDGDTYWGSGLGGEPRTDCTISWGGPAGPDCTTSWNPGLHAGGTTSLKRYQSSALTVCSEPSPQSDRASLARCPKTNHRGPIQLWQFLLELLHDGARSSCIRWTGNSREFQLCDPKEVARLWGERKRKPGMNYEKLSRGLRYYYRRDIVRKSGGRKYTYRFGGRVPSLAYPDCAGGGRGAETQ
# Summary of the method: as §1
# [17] = biological target: T11, ELF3 (Homo sapiens, UniProt P78545 1-371); details: protein: recombinant; tags: N-terminal GST; dsDNA, one strand shown
# T11 sequence: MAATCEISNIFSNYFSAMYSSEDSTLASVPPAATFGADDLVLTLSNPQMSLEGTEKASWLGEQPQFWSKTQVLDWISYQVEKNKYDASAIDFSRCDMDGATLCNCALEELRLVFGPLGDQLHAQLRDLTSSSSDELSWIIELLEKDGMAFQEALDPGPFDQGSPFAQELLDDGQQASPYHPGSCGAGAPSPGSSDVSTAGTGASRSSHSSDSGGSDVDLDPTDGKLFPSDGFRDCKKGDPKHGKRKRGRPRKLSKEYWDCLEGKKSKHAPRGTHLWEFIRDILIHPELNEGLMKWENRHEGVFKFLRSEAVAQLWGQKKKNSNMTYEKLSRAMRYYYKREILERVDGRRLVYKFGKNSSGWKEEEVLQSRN
# Summary of the method: as §1
# [18] = biological target: CRX (Homo sapiens, UniProt O43186 1-299); details: protein: recombinant; tags: N-terminal GST; dsDNA, one strand shown
# Summary of the method: as §1
# [19] = biological target: ETV1 (Homo sapiens, UniProt P50549 1-477); details: protein: recombinant; tags: N-terminal GST; dsDNA, one strand shown
# Summary of the method: as §1
# Chain of SPIB (Q01892 whole entry): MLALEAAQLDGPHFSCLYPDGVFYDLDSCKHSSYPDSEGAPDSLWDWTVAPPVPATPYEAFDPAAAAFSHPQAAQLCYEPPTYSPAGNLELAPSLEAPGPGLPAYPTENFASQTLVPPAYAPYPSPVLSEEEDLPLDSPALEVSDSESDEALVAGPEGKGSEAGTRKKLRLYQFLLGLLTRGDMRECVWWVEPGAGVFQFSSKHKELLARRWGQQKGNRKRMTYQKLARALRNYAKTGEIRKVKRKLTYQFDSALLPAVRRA
# Chain of ELF1 (P32519 whole entry): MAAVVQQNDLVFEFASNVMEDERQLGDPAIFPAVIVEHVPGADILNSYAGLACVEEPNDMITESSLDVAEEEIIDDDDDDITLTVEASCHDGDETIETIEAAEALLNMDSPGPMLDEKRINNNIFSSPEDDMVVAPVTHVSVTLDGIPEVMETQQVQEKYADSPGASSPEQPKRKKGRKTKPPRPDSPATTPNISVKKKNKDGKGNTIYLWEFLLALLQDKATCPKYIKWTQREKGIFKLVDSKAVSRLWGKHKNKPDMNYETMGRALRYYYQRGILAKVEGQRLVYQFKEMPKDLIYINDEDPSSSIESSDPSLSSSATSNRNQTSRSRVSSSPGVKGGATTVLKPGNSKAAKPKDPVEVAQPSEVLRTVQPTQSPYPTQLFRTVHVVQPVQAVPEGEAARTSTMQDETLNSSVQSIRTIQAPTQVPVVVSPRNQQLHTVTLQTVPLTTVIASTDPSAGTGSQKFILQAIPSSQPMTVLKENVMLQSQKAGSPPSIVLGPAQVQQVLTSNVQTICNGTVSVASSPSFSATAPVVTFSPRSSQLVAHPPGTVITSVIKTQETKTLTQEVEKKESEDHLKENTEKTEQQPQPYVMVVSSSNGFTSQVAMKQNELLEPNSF
# Chain of ELF4 (Q99607 whole entry): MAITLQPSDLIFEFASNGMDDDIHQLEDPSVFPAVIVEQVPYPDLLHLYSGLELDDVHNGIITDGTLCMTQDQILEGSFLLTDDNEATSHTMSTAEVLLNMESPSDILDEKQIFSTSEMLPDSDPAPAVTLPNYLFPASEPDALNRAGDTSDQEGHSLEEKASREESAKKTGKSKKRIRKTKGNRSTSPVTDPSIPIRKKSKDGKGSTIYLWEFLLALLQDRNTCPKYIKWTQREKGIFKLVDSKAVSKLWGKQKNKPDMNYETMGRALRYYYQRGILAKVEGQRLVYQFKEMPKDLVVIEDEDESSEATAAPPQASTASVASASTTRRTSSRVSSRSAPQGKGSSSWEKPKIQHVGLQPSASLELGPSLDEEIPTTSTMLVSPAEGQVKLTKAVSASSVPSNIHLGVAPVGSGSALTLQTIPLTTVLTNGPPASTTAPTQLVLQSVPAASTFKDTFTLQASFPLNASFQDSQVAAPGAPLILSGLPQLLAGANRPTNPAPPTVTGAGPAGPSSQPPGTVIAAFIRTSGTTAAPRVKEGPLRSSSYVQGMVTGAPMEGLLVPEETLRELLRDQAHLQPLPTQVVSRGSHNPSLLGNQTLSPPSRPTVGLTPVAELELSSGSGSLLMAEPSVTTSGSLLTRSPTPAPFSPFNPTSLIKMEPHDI
# Chain of HSF1 (Q00613 whole entry): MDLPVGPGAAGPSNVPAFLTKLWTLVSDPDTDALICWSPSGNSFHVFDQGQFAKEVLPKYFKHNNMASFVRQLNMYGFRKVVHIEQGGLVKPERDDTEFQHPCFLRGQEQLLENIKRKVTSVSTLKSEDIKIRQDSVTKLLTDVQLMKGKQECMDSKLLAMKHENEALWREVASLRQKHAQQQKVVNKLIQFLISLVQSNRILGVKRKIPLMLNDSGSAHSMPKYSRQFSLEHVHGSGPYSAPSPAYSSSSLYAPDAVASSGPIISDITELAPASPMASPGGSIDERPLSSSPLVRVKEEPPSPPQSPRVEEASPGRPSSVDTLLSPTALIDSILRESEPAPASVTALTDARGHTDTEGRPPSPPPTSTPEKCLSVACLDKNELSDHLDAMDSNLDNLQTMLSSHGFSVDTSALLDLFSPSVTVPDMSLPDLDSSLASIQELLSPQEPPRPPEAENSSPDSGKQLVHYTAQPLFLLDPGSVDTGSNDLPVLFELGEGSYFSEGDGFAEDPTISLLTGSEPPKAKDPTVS
# Chain of ETV5 (P41161 whole entry): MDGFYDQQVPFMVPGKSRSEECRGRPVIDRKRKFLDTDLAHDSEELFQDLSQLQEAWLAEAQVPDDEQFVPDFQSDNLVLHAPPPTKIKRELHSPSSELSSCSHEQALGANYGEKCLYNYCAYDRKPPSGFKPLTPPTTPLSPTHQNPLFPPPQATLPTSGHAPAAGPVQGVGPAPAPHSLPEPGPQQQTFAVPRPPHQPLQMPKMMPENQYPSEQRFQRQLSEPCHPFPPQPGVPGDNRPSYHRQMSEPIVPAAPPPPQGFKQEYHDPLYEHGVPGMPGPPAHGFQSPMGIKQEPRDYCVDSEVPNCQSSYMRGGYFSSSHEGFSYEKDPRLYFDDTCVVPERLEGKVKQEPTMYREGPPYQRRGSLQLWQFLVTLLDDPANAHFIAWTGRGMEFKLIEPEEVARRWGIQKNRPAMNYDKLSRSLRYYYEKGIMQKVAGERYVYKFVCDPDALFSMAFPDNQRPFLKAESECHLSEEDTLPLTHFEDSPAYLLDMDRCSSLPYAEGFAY
# Chain of ETV1 (P50549 whole entry): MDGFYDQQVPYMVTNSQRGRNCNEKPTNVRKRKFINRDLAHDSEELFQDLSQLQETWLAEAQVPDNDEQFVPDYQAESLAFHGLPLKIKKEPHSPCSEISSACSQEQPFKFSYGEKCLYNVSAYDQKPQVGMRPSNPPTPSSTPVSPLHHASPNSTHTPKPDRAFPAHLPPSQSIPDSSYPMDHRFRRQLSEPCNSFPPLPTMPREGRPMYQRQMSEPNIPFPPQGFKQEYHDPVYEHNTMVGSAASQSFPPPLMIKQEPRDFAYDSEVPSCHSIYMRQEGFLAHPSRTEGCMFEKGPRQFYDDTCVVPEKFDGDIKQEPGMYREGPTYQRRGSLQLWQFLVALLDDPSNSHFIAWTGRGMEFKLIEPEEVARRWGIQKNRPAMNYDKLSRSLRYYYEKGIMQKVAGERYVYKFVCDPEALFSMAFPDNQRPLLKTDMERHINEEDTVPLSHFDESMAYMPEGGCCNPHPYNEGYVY
# Chain of CRX (O43186 whole entry): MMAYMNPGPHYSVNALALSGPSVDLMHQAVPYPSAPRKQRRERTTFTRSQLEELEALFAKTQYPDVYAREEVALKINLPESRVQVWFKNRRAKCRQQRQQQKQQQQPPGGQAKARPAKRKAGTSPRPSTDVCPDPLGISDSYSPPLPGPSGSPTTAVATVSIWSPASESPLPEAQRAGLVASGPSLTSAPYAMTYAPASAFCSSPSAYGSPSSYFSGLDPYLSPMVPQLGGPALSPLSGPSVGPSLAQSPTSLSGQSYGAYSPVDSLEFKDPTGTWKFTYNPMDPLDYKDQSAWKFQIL
sequence,measurement,setting,value
CTCAAA,binding signal,[1],"1.2 fold enrichment (6-mer frequency, TF over GST control)"
same,binding signal,[2],"1.14 fold enrichment (6-mer frequency, TF over GST control)"
same,binding signal,[3],"1.16 fold enrichment (6-mer frequency, TF over GST control)"
same,binding signal,[4],"1.13 fold enrichment (6-mer frequency, TF over GST control)"
same,binding signal,[5],"1.25 fold enrichment (6-mer frequency, TF over GST control)"
same,binding signal,[6],"1.11 fold enrichment (6-mer frequency, TF over GST control)"
same,binding signal,[7],"1.29 fold enrichment (6-mer frequency, TF over GST control)"
same,binding signal,[8],"1.23 fold enrichment (6-mer frequency, TF over GST control)"
same,binding signal,[9],"1.15 fold enrichment (6-mer frequency, TF over GST control)"
same,binding signal,[10],"1.28 fold enrichment (6-mer frequency, TF over GST control)"
same,binding signal,[11],"1.18 fold enrichment (6-mer frequency, TF over GST control)"
same,binding signal,[12],"1.24 fold enrichment (6-mer frequency, TF over GST control)"
same,binding signal,[13],"1.2 fold enrichment (6-mer frequency, TF over GST control)"
same,binding signal,[14],"1.18 fold enrichment (6-mer frequency, TF over GST control)"
same,binding signal,[15],"1.2 fold enrichment (6-mer frequency, TF over GST control)"
same,binding signal,[16],"1.16 fold enrichment (6-mer frequency, TF over GST control)"
same,binding signal,[17],"1.32 fold enrichment (6-mer frequency, TF over GST control)"
same,binding signal,[18],"1.25 fold enrichment (6-mer frequency, TF over GST control)"
same,binding signal,[19],"1.2 fold enrichment (6-mer frequency, TF over GST control)"
